# Source: PubChem (National Center for Advancing Translational Sciences (NCATS))
# G9a block = G9a (human) methyltransferase inhibition. Q96KQ7. G9a H3K9 monomethylation, AlphaScreen, 2 h. Potency, µM (highest dose often 102 µM), hits mostly inhibitors. actives 8.8% (n = 350,000). AID 504332; also: nearly all actives have a fitted effect of over 75% in size
#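 Readings reflect AlphaScreen signal from monomethyl-H3K9 antibody detection. HMT at 20 nM; substrate b-H3K9 500 nM; cofactor SAM 20 uM; 2 h RT reaction; compounds tested as titrations in qHTS with 15 min preincubation.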
# HP1b chromo inh = blocks HP1-beta chromodomain binding to methylated histone tails. Potency, µM (titrated, usually from 114 µM), hits mostly inhibitors. actives 0.56% (n = 390,000). AID 540317. P83916. AlphaScreen HP1-beta / biotin-H3K9me3 peptide binding; also: nearly all actives have a fitted effect of over 70% in size
#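 AlphaScreen: HP1-beta (50 nM) preformed 30 min with biotin-H3(1-18)K9me3 peptide (50 nM) in PBS pH 7.4, 0.01% Tween-20. Compound added for 30 min at RT, then streptavidin donor/nickel chelate acceptor beads (10 ug/mL) for 30 min.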
# L3MBTL1 block = L3MBTL1 (human) inhibition | Potency, µM (titrated, usually from 57.1 µM), most hits filed as inhibitors | AID 485360 | actives 0.66% (n = 230,000) | AlphaScreen L3MBTL1–H3K9me1 peptide binding; also: nearly all actives have a fitted effect of over 60% in size
#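 First, the protein-peptide complex forms for 30 min at room temperature (L3MBTL1 50 nM, biotinylated H3K9me1 peptide 75 nM). Next, compounds are pin-transferred and incubated 30 min. Finally, AlphaScreen beads are added and read after 30 min.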
# BAZ2B inh = inhibitors of human BAZ2B bromodomain. Q9UIF8. AlphaScreen BAZ2B-H3K14Ac peptide displacement. Potency, µM (highest dose often 114 µM), most hits filed as inhibitors. actives 4.4% (n = 360,000); also: nearly all actives have a fitted effect of over 60% in size
#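 Protein-peptide AlphaScreen: BAZ2B 50 nM, b-H3K14Ac 50 nM, 1x PBS pH 7.4 + 0.01% Tween-20. Preincubation 30 min RT; cpd 30 min RT (top 110 uM); beads 20 min RT, light-protected.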
# GLS inhibitor = inhibitors of human glutaminase (GLS); O94925; GLS enzymatic activity, qHTS titration; Potency, µM (series often up to 45.5 µM), most hits filed as inhibitors; actives 0.21% (n = 410,000); AID 624170
#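 Two-point fluorescence kinetic (t0, 30 min RT) for hKGA; glutamate detected via glutamate oxidase–HRP–Amplex Red. Substrate: 1 mM L-glutamine solution; buffer 45 mM KH2PO4, pH 8.2.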
# JMJD2A Tudor = blocks the human JMJD2A Tudor domain | AlphaScreen JMJD2A-Tudor / H3K4me3 peptide binding | O75164 | Potency, µM (series often up to 114 µM), usual class: inhibitors | actives 4.4% (n = 390,000); also: nearly all actives have a fitted effect of over 50% in size
# Hits are given with their value; . = inactive; ? = inconclusive; / = no result given; [ ] = another dose, or the depositor's remark. The list is not random: actives were taken first. Their share in the collection is about 10%. Calls follow the shape of the dose curve; as a rule, active = well fitted curve in the direction sought with a large enough effect; inconclusive = small, poorly fitted or top-dose-only effect, or another doubt; inactive = no such curve, though single readings can be large; an effect the other way counts as inactive or inconclusive.
SMILES,G9a block,HP1b chromo inh,L3MBTL1 block,BAZ2B inh,GLS inhibitor,JMJD2A Tudor
CCOc1ccc(NC(=O)COc2ccccc2)c([N+](=O)[O-])c1,?,?,.,?,?,?
O=[N+]([O-])c1ccc(C(=S)N2CCCC2)cc1,.,.,.,?,.,.
CCCCCCCCCCCCC[N+](C)(C)Cc1ccccc1,.[2.33 µM],/,/,/,/,/
COC(=O)c1ccc2c(=O)[nH]c(CSc3nc(C)cs3)nc2c1,40µM,.,.,.,.,.
O=C(NCc1ccc(Cl)cc1)C1CCN(C(=O)Cc2ccccc2)CC1,.,.,/,50.1µM,.,.
COc1ccc(-c2noc(CC(=O)Nc3ccc(F)cc3F)n2)cc1,.,.,/,.,.,.
O=S(=O)(Nc1ccc2nc(N3CCOCC3)sc2c1)c1ccc(Cl)cc1,10µM,.,.,.,.,.
O=[N+]([O-])c1ccc(N2CCN(Cc3ccncc3)CC2)cc1,32µM,?,.,50µM,.,22µM
O=C(Nc1c(C(=O)O)[nH]c2ccc(F)cc12)c1cccc(C(F)(F)F)c1,?,?,.,.,.,79µM
O=c1c(Cc2ccc(F)cc2)c(O)ccn1CCc1cnc[nH]1,.,.,.,.,.,.
COc1ccc(CNC(=O)CCC(=O)N2CCSc3ccccc32)cc1,.,.,/,.,.,.
Cn1cc(P(=O)(c2ccccc2)c2ccccc2)c2ccccc21,/,/,/,/,/,.
Cc1cc(C)cc(NC(=O)C2CCCN(c3nnc(C)c4c(C)n(-c5ccccc5)nc34)C2)c1 (stereo not given),.,.,/,.,.,.
CC(C)c1ccc(NC2CCCN(C(=O)c3cccs3)C2)cc1 (stereo not given),50µM,.,/,?,.,.
Cc1cccc(-c2nc(S(=O)(=O)c3ccc(F)cc3)c(NCCCN3CCOCC3)o2)c1,/,?,/,71µM,.,?
COc1ccc(C(=O)N2CCC3(CCN(Cc4ccccc4)CC3)CC2)cc1,.[12.7 µM],/,/,/,/,/
C=CCN1C(C(=O)c2ccccc2)=C(OC(=O)COc2ccccc2)c2ccccc2S1(=O)=O,?,.,.,?,.,20µM
CN(C)c1ccc(CNC(=O)C2COc3ccccc3C2)cc1 (stereo not given),?,.,/,.,.,.
CCN(CC)c1ccc(C(=O)N2CCc3c([nH]c4ccccc34)C2c2ccc(F)cc2)cc1 (stereo not given),.,.,/,.,.,?
CCn1c(SC)nnc1-c1nn(-c2ccccc2)ccc1=O,5µM,?,.,?,.,4µM
CCCOC1(C(F)(F)F)NC(=O)N(c2ccc(Cl)cc2)C1=O (stereo not given),.,.,/,.,.,.
Cc1cc2c(s1)c1cnn(Cc3ccccc3F)c(=O)c1n2C(C)C,/,/,/,/,/,.
COc1ccc(Nc2nc(NC(C)(C)C)nc(N3CCCC3)n2)c(OC)c1,40µM,?,/,35µM,.,28µM
CCN(c1cccc(C)c1)C(C(=O)Nc1ccc(OC)cc1)c1cc2c(cc1[N+](=O)[O-])OCO2 (stereo not given),?,?,.,?,.,?
CC(C)(CN=C1NS(=O)(=O)c2ccccc21)CNC(=O)c1ccccc1,.,.,/,.,.,.
SMILES,G9a block,HP1b chromo inh,L3MBTL1 block,BAZ2B inh,GLS inhibitor,JMJD2A Tudor
CC1CCN(C(=O)C2COc3ccccc3C2)CC1 (stereo not given),.,.,/,.,.,.
c1ccc(C2=Nn3c(nnc3-c3ccncc3)SC2)cc1,?,.,.,.,.,.
CCn1ccnc1CN(C)Cc1cn(-c2ccc(C)cc2)nc1-c1ccc(F)cc1,.[0.501 µM],?,.,50µM,.,?
C=CCc1ccccc1OCCNCc1ccccc1,8.9µM,?,/,?,.,0.89µM
O=C(CN1C(=O)S/C(=C\c2ccc(F)cc2)C1=O)NCCCn1ccnc1,.,.,/,?,.,.
COc1ccc(CN2CCN(c3ncnc4scc(-c5ccc(F)cc5)c34)CC2)cc1,.[2.33 µM],?,/,?,.,?
COc1ccc(C(C)=O)cc1COC(=O)c1cc2ccccc2cc1O,44.7µM,.,/,.,.,.
Cc1ccc(CCNC(=O)Cn2nc(-c3ccc(C)cc3)ccc2=O)cc1,.,.,/,.,.,.
O=C(Nc1cccc(S(=O)(=O)NC2=NCCC2)c1)c1cc(-c2ccco2)nc2ccccc12,39.8µM,?,7.08µM,35.5µM,.,?
C/C(=N\O)C(=O)NCCN(C)C,?,.,.,.,.,7.9µM
O=[N+]([O-])c1ccc(Cl)c(/C=N/N2CCN(c3ccccc3)CC2)c1,32µM,?,.,11µM,.,10µM
Cc1cc(CNC(=O)CC2C(=O)NCCN2Cc2ccccc2C(F)(F)F)on1 (stereo not given),50µM,.,.,.,.,.
CCCn1c2ccccc2c2cnn(CC(=O)Nc3cc(OC)c(OC)c(OC)c3)c(=O)c21,.,.,/,.,.,.
Cc1cccc(C2C=C(c3ccc(C)c(C)c3)Nc3nnnn32)c1 (stereo not given),?,.,/,.,.,.
O=C1CCCC2=C1C(c1ccncc1)n1c(nc3ccccc31)N2 (stereo not given),/,.,.,.,.,56µM
CC(=O)c1sc(Nc2ccccn2)nc1C,.,.,.,50µM,.,.
Oc1c(N=Nc2nn[nH]n2)ccc2ccccc12,/,/,/,/,20µM,/
COc1ccc2oc(=O)c(-c3csc(Nc4cccc(O)c4)n3)cc2c1,.,.,.,.,.,.
O=C(CN1CCN(c2ccc(O)cc2)CC1)Nc1cc(S(=O)(=O)N2CCCC2)ccc1Cl,8.9µM,?,/,?,.,?
O=C(c1ccc(CSc2nc3ccncc3[nH]2)cc1)N1CCCCC1,25µM,?,.,79µM,.,20µM
CN1C(=O)/C(=C/c2cc(C(C)(C)C)c(O)c(C(C)(C)C)c2)NC1=S,13µM,.,/,.,.,.
